# Source: PubChem BioAssay AID652117 (Broad Institute, 2013)
# Measured potencies and affinities stand elsewhere. The source made the active and inactive calls.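 How the source made its calls: active means compounds whose fitted half-maximal cell-killing dose is no more than twice the top tested dose; inconclusive means flat moderate loss of cell viability, or an unreliable curve fit; inactive means the rest.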
# Experiment: loss of viability in HeLa cells – cell-based, ATP luminescence, dry powder, cytotoxicity control, dose response (AID 652117)
# Details: CellTiter-Glo ATP luminescence, 48 h; series mostly up to 26 µM; activity change, negative = cytotoxicity: at the top concentration
row,SMILES,"activity change, negative = cytotoxicity"
1,CCOC(=O)C1(CCOc2ccccc2)CCN(Cc2ccc(OC)c(Cl)c2)CC1,-13.4% (inactive)
2,O=C(NC1CCCC1)C1(CCOc2ccccc2)CCN(Cc2ccc(O)c(Cl)c2)CC1,1.32% (inactive)
3,C=CCOc1ccc(CN2CCC(CCOc3ccccc3)(C(=O)O)CC2)cc1Cl,-6.92% (inactive)
4,C/C1=C\C[C@H](OC(=O)c2ccc(O)cc2)/C(C)=C/[C@@H](O)C(C)(C)CCC1,-11.7% (inactive)
5,CCOC(=O)C1(CCOC)CCN(Cc2ccc(O)c(Cl)c2)CC1,-6.28% (inactive)
6,O=C(Nc1ccccc1)C1(CCOc2ccccc2)CCN(Cc2ccc(O)c(Cl)c2)CC1,-2.8% (inactive)
7,C=CCOc1ccc(CN2CCC(CCOc3ccccc3)(C(=O)OCC)CC2)cc1Cl,-16.3% (inactive)
8,CCOC(=O)C1(CCOC)CCCN(Cc2ccc(Cl)cc2)C1 (stereo not given),5.63% (inactive)
9,CCOC(=O)C1(CCOc2ccccc2)CCN(Cc2ccc(O)c(Cl)c2)CC1,-10.2% (inactive)
10,O=C(N1CCCC1)C1(CCOc2ccccc2)CCN(Cc2ccc(O)c(Cl)c2)CC1,-4.71% (inactive)
11,CCOC(=O)C1(Cc2cccc(OC)c2)CCN(Cc2ccc(O)c(Cl)c2)CC1,-11.2% (inactive)
12,CCNC(=O)C1(CCOc2ccccc2)CCN(Cc2ccc(O)c(Cl)c2)CC1,6.23% (inactive)
13,CCOC(=O)C1CCN(C(=O)OC(C)(C)C)CC1,1.94% (inactive)
14,C=CCOc1ccc(CN2CCC(CCOc3ccccc3)(C(=O)N(C)CC)CC2)cc1Cl,-4.76% (inactive)
15,C/C1=C\[C@@H](O)C(C)(C)CCCC2(C)OC2C[C@@H]1OC(=O)c1ccc(O)cc1 (stereo not given in full),-15.2% (inactive)
16,CCOC(=O)C1(CCOc2ccccc2)CCN(C(=O)c2ccc(O)c(Cl)c2)CC1,-7.6% (inactive)
17,CCOC(=O)C1(CCOc2ccccc2)CCN(Cc2ccc3[nH]c(=O)oc3c2)CC1,-10.9% (inactive)
18,CCOC(=O)C1(Cc2ccccc2)CCN(Cc2ccc(O)c(Cl)c2)CC1,-11.8% (inactive)
19,CCN(C)C(=O)C1(CCOc2ccccc2)CCN(Cc2ccc(O)c(Cl)c2)CC1,-3.57% (inactive)
20,CCOC(=O)C1(CCOc2ccccc2)CCN(Cc2ccc(O)cc2)CC1,-15.3% (inactive)
21,CCOC(=O)C1(CCOc2ccccc2)CCN(Cc2ccc(OC)cc2)CC1,-18.1% (inactive)
22,C=CCOc1ccc(CN2CCC(CCOc3ccccc3)(C(=O)NCC)CC2)cc1Cl,0.968% (inactive)
23,CCOC(=O)C1(CCOc2ccccc2)CCN(C(=O)OC(C)(C)C)CC1,-0.744% (inactive)
24,C=CCOc1ccc(CN2CCC(CCOc3ccccc3)(C(=O)N3CCCC3)CC2)cc1Cl,-15.1% (inactive)
25,C=CCOc1ccc(CN2CCC(CCOc3ccccc3)(C(=O)NC3CCCC3)CC2)cc1Cl,-5.23% (inactive)
